Reference: PubChem BioAssay

assay: reversal of MRP1-mediated doxorubicin resistance, pilot screen, H69AR cells, doxorubicin co-treatment (AID 601); details: H69AR cells, CellTiter-Glo, 72 h; compound alone cytotoxicity; at 10 µM

SMILES	viability
CC(CCc1ccccc1)NC(=O)C1CCCN(c2nnc(-n3cccc3)s2)C1 (centres undefined)	82.6%
O=C(c1cc(C2CC2)on1)N1CCN(C(c2ccccc2)c2ccccc2)CC1	87.7%
O=C(C1COc2ccccc2O1)N1CCCC1 (centres undefined)	94.8%
CCCCOC(=O)Nc1nc2ccc(OC)cc2s1	99.7%
CCn1cc(C(=O)NCC2CCCO2)c(=O)c2cc(S(=O)(=O)N(C)C3CCCCC3)ccc21 (centres undefined)	68.5%
CCCNC(=O)CS(=O)(=O)Cc1nc(-c2cccc(OC)c2)oc1C	87.7%
CC(=O)C1=C(N2CCCCC2)CCC1=O	98.3%
CCOC(=O)C1CCN(Cc2ccc(F)c(Br)c2)CC1	85.5%
Cc1ccc(N(C(=O)c2ccncc2)C2C=CS(=O)(=O)C2)cc1 (centres undefined)	103%
COc1ccc(CCNC(=O)C2(C)CCC(=O)N2Cc2ccc3c(c2)OCO3)cc1OC (centres undefined)	92.8%
COc1ccc(C2c3c(oc4ccccc4c3=O)C(=O)N2c2ccc(C)cn2)cc1OC (centres undefined)	94.3%
CCn1cc(C(=O)NCCCOC)c(=O)c2cc(S(=O)(=O)N(C)C)ccc21	87.6%
Cc1cc(C)nc(/N=C2\NC(=O)CC(C(=O)O)N2c2ccc(Cl)cc2)n1 (centres undefined)	96%
O=C(O)c1ccccc1S(=O)(=O)NCC(O)COc1ccc(Br)cc1 (centres undefined)	99.9%
COC(=O)Cn1c(=NC(=O)CSCC(=O)Nc2cc(C)on2)sc2ccccc21	88.5%
COc1ccc(S(=O)(=O)N(CC(=O)N2CCN(c3ccccc3OC)CC2)c2ccccc2)cc1	86.8%
CCOc1ccccc1NC(=O)CC1Nc2cc(C)c(C)cc2NC1=O (centres undefined)	59.2%
COc1ccc(N2Cc3ccccc3C2)cc1Cl	89.9%
CCOC(=O)C(CC)n1nc(C)n2c(cc3sccc32)c1=O (centres undefined)	85.1%
CCOC(=O)C(CC)(CCC(=O)O)c1csc(N)n1 (centres undefined)	102%

SMILES	viability
CCOc1ccc(NC(=O)CN2C(=O)C3CCCN3C2=O)cc1 (centres undefined)	101%
CCOC(=O)N1CCN(C(=O)COc2ccc(S(=O)(=O)NC(C)C)cc2)CC1	90.3%
O=C(NC1CCCc2ccccc21)c1ccc(CNc2c(N3CCOCC3)c(=O)c2=O)cc1 (centres undefined)	91.7%
CNC(=O)c1ccsc1NC(=O)c1ccccc1	80.8%
N#Cc1cc2c(nc1SCC(=O)N1CCCCC1)CCCC2	87.6%
COc1ccc(N2CCN(c3oc(COc4ccccc4Cl)nc3C#N)CC2)cc1	92.3%
COc1ccccc1S(=O)(=O)Cc1ccc(C(=O)N2CCN(c3ccc(C)cc3)C(C)C2)o1 (centres undefined)	7.92%
CCOC(=O)N1CCC(c2cc(=O)n3[nH]c(C)c(-c4ccc(F)cc4)c3n2)CC1	21.3%
O=C1CCCC2=C1C(c1cccc(Br)c1)n1nc(-c3ccco3)nc1N2 (centres undefined)	103%
CCc1ccccc1NC(=O)c1cnc2n(c1=O)CCS2	91.6%
CC(CCc1ccco1)NC(=O)Cn1ncc2c1-c1ccccc1OC2 (centres undefined)	92.9%
COc1cccc(NC(=O)C2CCCN(S(=O)(=O)c3cccc4cccnc34)C2)c1 (centres undefined)	82.7%
COc1ccc(C(=O)Nc2nncs2)c(OC)c1	96.9%
CNC(=O)c1ccccc1NC(=O)c1c(O)c2c([nH]c1=O)CCCC2	109%
Cc1occc1C(=O)N1CCN(Cc2ccccc2)CC1	89.3%
CN(C)CCCN1C(=O)CSC1c1ccccc1 (centres undefined)	94.4%
CCc1ccc(N(CC(=O)NC2CCCC2)S(=O)(=O)c2c(C)noc2C)cc1	84%
CSc1cccc(NC(=O)C2CCN(S(=O)(=O)c3ccc(F)cc3)CC2)c1	84.4%
O=C(CSc1nnc(Cn2c(=O)sc3ccccc32)n1-c1ccccc1)Nc1nccs1	84.2%
